Measured values from PubChem BioAssay (NCATS).
Values joined by “and” are separate entries in the source; they are usually repeats but may differ in a detail not shown here. Equal entries are not always repeated. Results filed as inconclusive are left out. Entries that show only a call come without a potency. Active and inactive are the calls of the source. Calls come from the whole dose curve; as a rule, active = well fitted curve in the direction sought with a large enough effect; inconclusive = small, poorly fitted or top-dose-only effect, or another doubt; inactive = no such curve, though single readings can be large; an effect the other way counts as inactive or inconclusive.

What was measured:
[1] = target: Calcium and integrin-binding protein 1 (Homo sapiens) (UniProt Q99828); test: Primary qHTS for Identification of Calcium Integrin Binding Protein 1 (CIB1) Competitor (AID 1508620);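 note: GST tagged CIB1 binding a fluorescein labelled alphaIIb integrin peptide tracer; top concentration of the series differs between compounds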
Sequence of Calcium and integrin-binding protein 1 (Homo sapiens) (Q99828 whole entry, looked up): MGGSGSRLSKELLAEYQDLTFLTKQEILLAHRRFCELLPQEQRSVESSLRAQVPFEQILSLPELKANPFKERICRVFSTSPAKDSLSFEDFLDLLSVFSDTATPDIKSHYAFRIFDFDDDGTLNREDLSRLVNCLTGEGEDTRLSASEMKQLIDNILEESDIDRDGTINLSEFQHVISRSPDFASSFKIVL
How it was run: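 CIB1-GST (1 uM final) and compound incubated 15 min at room temperature before adding FITC-alphaIIb peptide tracer (100 nM final). Competition for binding read by fluorescence polarization (ex 480, em 540) after another 15 min at room temperature.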

[2] = Primary qHTS for inhibitors of nuclear receptor binding SET domain protein 2 (NSD2) in an isogenic RCH-ACV NSD2 p.E1099K mutant (9B) (AID 1645876); note: nearly all actives have a fitted effect of over 70% in size; note: potency is the fitted concentration of half-maximal effect
[3] = Primary qHTS for inhibitors of nuclear receptor binding SET domain protein 2 (NSD2) in an RCH-ACV wild type WT cells (2C) (AID 1645877); note: nearly all actives have a fitted effect of over 70% in size; note: potency is the fitted concentration of half-maximal effect
[4] = target: Catechol O-methyltransferase (Homo sapiens) (UniProt P21964); test: Confirmatory Screen for Target Class Profiling of Small Molecule Inhibitors of Methyltransferases (AID 1745852); conditions: MTase-Glo luminescence, SAH detection, recombinant enzyme; measured here: COMT max response; stronger effect = lower value
Sequence of Catechol O-methyltransferase (Homo sapiens) (P21964 whole entry, looked up): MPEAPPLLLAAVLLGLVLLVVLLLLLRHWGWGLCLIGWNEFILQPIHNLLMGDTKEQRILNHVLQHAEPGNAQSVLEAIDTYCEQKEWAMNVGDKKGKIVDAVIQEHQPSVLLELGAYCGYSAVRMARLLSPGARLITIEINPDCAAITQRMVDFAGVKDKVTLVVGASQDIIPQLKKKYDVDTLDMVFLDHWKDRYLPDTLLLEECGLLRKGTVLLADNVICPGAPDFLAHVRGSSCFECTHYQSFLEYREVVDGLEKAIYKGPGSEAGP

Which results are given for `COc1cc(/C=C/C(=O)OC[C@H]2O[C@@](CO)(O[C@H]3O[C@H](CO)[C@@H](O)[C@H](O)[C@H]3O)[C@@H](OC(=O)/C=C/c3ccc(O)c(OC)c3)[C@@H]2O)ccc1O`?
Potency [1]: inactive; Potency [2]: inactive; Potency [3]: inactive; activity [4]: -51%

Which results are given for `C=C1C(=O)OC2C1CCC(=C)C1CC(OC(C)=O)C(=C)C12` (stereo not drawn)?
Potency [1]: inactive; Potency [2]: 10300 nM (active); Potency [3]: 3250 nM (active); activity [4]: -65.1%

What does the source list for `CC(C)=CCC(O)/C(C)=C/CO[C@@H]1O[C@H](CO)[C@@H](O)[C@H](O)[C@H]1O` (stereo partly drawn)?
Potency [1]: inactive; Potency [2]: inactive; Potency [3]: inactive; activity [4]: -52%

With `COC(=O)C1=CO[C@@H](O[C@@H]2O[C@H](CO)[C@@H](O)[C@H](O)[C@H]2O)[C@H]2[C@@H]1CC(OC)O[C@@H]2C` (stereo partly drawn) as the molecule, how does the Potency [1] read?
Its Potency is “inactive”.

What about the Potency [2] of the same molecule?
Its Potency is “inactive”.

What about the Potency [3] of the same molecule?
Its Potency is “inactive”.

And the activity [4]?
The activity was -63.3%.

With `COC(=O)C1=C2Nc3ccccc3C23CCN2CCCC(C(C)O)(C1)C23` (stereo not drawn) as the molecule, how does the Potency [1] read?
Its Potency is “inactive”.

What about the Potency [2] of the same molecule?
The Potency was “inactive”.

And the Potency [3]?
The Potency was “inactive”.

What about the activity [4] of the same molecule?
Its activity is -1.85%.

Which results are given for `C[C@]12C[C@@H](O)[C@@H]3C[C@@]1(O[C@@H]1O[C@H](CO)[C@@H](O)[C@H](O)[C@H]1O)[C@]3(COC(=O)c1ccccc1)C(=O)O2`?
Potency [1]: inactive; Potency [2]: inactive; Potency [3]: inactive; activity [4]: -66.1%

Which Potency [1] does the source give for `CCC(C)C(=O)OC1CC(O)C23C4OCC5(C(O)CC2C1(C)C(O)O4)C3C(=O)C(O)C1(C)C(O)(c2ccoc2)CC2OC251` (stereo not drawn) here?
Its Potency is “inactive”.

And the Potency [2]?
The Potency was 136 nM (active).

And the Potency [3]?
Its Potency is 76.5 nM (active).

What about the activity [4] of the same molecule?
Its activity is -73%.

Which results are given for `CCCCc1nc2cc(/C=C/C(=O)NO)ccc2n1CCN(CC)CC`?
Potency [1]: inactive; Potency [2]: 258 nM (active) and 590 nM (active); Potency [3]: 230 nM (active) and 525 nM (active); activity [4]: -23.3%

With `COC(=O)C1=CO[C@@H](O[C@@H]2O[C@H](CO[C@@H]3O[C@H](COC(=O)/C=C/c4cc(OC)c(O)c(OC)c4)[C@@H](O)[C@H](O)[C@H]3O)[C@@H](O)[C@H](O)[C@H]2O)[C@@H]2C(CO)=CC[C@H]12` as the molecule, how does the Potency [1] read?
Its Potency is “inactive”.

And the Potency [2]?
The Potency was “inactive”.

What about the Potency [3] of the same molecule?
The Potency was “inactive”.

And the activity [4]?
Its activity is -63.8%.

What does the source list for `C=C1C(=O)O[C@@H]2/C=C(\C)C(=O)/C=C/[C@](C)(O)C[C@@H](OC(=O)C(C)C)[C@@H]12`?
Potency [1]: inactive; Potency [2]: 401 nM (active); Potency [3]: 284 nM (active); activity [4]: -80.2%

Which Potency [1] does the source give for `CC1(C)CC[C@]2(C(=O)O[C@@H]3O[C@H](CO)[C@@H](O)[C@H](O)[C@H]3O)CC[C@]3(C)C(=CCC4[C@@]5(C)C[C@@H](O)[C@H](O)[C@@](C)(CO)C5CC[C@]43C)C2[C@@H]1O` (stereo partly drawn) here?
Its Potency is “inactive”.

What about the Potency [2] of the same molecule?
Its Potency is “inactive”.

And the Potency [3]?
Its Potency is “inactive”.

And the activity [4]?
The activity was -79.9%.

Which Potency [1] does the source give for `CC1=CC(=O)C2(OC3OC(C)C(O)C(OC(=O)/C=C/c4ccccc4)C3O)C=COC(OC3OC(CO)C(O)C(O)C3O)C12` (stereo not drawn) here?
Its Potency is “inactive”.

And the Potency [2]?
The Potency was “inactive”.

What about the Potency [3] of the same molecule?
The Potency was “inactive”.

And the activity [4]?
The activity was -48.2%.

What does the source list for `Cc1cc(N(C)C)ccc1-c1nc2ccc(-c3nc4ccc(N5CCN(C)CC5)cc4[nH]3)cc2[nH]1`?
Potency [1]: inactive; Potency [2]: 578 nM (active); Potency [3]: 258 nM (active); activity [4]: -4.96%

Which Potency [1] does the source give for `CCN(CC)c1ccc2c(O)c(C=Nc3ccc(CC(=O)O)c(-c4c5c(nc6ccccc46)CCC(C(=O)NN)C5)c3)c(=O)oc2c1` (stereo not drawn) here?
Its Potency is “inactive”.

What about the Potency [2] of the same molecule?
Its Potency is 2900 nM (active).

And the Potency [3]?
Its Potency is 4590 nM (active).

What about the activity [4] of the same molecule?
The activity was -17%.

Which Potency [1] does the source give for `C=C1C(=O)OC2/C=C(\CO)CC/C=C(\C=O)CC(OC(=O)CC(C)C)C12` (stereo not drawn) here?
Its Potency is “inactive”.

What about the Potency [2] of the same molecule?
Its Potency is 4010 nM (active).

And the Potency [3]?
Its Potency is 2260 nM (active).

And the activity [4]?
The activity was -71%.

For `C=C[C@H]1[C@H](O[C@@H]2O[C@H](CO)[C@@H](O)[C@H](O)[C@H]2O)OC=C(C(=O)OC)[C@H]1CCOC(=O)c1cc(O)c(O)c(O)c1`, which Potency [1] is on record?
Its Potency is “inactive”.

And the Potency [2]?
Its Potency is “inactive”.

And the Potency [3]?
Its Potency is “inactive”.

What about the activity [4] of the same molecule?
Its activity is -67.5%.

For `NCCCNc1ccc(Nc2nccc(Nc3cc(C4CC4)[nH]n3)n2)cc1`, which Potency [1] is on record?
Its Potency is “inactive”.

And the Potency [2]?
Its Potency is 578 nM (active).

What about the Potency [3] of the same molecule?
Its Potency is 515 nM (active).

And the activity [4]?
The activity was -13.5%.

With `CC1(C)CC[C@]2(C(=O)O[C@@H]3O[C@H](CO)[C@@H](O)[C@H](O)[C@H]3O)CC[C@]3(C)C(=CCC4[C@@]5(C)C[C@@H](O)[C@H](O)C(C)(C)C5CC[C@]43C)C2[C@@H]1O` (stereo partly drawn) as the molecule, how does the Potency [1] read?
Its Potency is “inactive”.

What about the Potency [2] of the same molecule?
Its Potency is “inactive”.

What about the Potency [3] of the same molecule?
The Potency was “inactive”.

And the activity [4]?
The activity was -85.2%.

Which results are given for `C=C(C)C1Cc2cc(C(=O)OC3OC(CO)C(O)C(O)C3O)ccc2O1` (stereo not drawn)?
Potency [1]: inactive; Potency [2]: inactive; Potency [3]: inactive; activity [4]: -58%

Which results are given for `O=C1NC(Cc2c[nH]c3ccccc23)C(=O)NC1Cc1c[nH]c2ccccc12` (stereo not drawn)?
Potency [1]: inactive; Potency [2]: inactive; Potency [3]: inactive

For `COc1cc(C(=O)OC[C@H]2O[C@@H](Oc3ccccc3/C=C/C(=O)O)[C@H](O)[C@@H](O)[C@@H]2O)cc(OC)c1OC`, which Potency [1] is on record?
The Potency was “inactive”.

What about the Potency [2] of the same molecule?
The Potency was “inactive”.

And the Potency [3]?
Its Potency is “inactive”.

What about the activity [4] of the same molecule?
The activity was -77.7%.
